High-throughput results: PubChem, National Center for Advancing Translational Sciences (NCATS)
G9a block = qHTS Assay for Inhibitors of Histone Lysine Methyltransferase G9a; Histone-lysine N-methyltransferase EHMT2 (Homo sapiens), Q96KQ7; G9a H3K9 monomethylation, AlphaScreen, 2 h; AID 504332, 2011; Potency, µM (highest dose often 102 µM), inactives show at the top dose activity, negative = inhibition, usual class: inhibitors; 8.8% of 350,000 active; note: % is set by controls: 0 for no effect and ±100 for the full control effect; nearly all actives have a fitted effect of over 75% in size
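G9a (20 nM) was preincubated 15 min with compound, then reacted 2 h at room temperature with 500 nM biotin-H3K9 peptide and 20 µM SAM. Monomethyl-H3K9 detected by AlphaScreen using anti-H3K9me1 antibody.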
Sfp PPTase inh = qHTS Assay for Inhibitors of Bacillus subtilis Sfp phosphopantetheinyl transferase (PPTase). Biochemical Sfp PPTase activity, qHTS. Potency, µM, inactives show largest response in the series, negative = inhibition, most hits filed as inhibitors. 3.5% of 310,000 active. AID 1490, 2009;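 note: the enzyme is Sfp with the accession as filed and its product quenches rhodamine fluorescence; 0% = enzyme reaction without inhibitor and -100% = no enzyme wells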
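Compounds were incubated with enzyme (final 15 nM) for 15 min at room temperature before substrate addition started the reaction. Fluorescence at 525 nm excitation, 598 nm emission was recorded immediately and after 30 minutes.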
JMJD2A Tudor inh = qHTS Assay for Inhibitors of JMJD2A-Tudor Domain; AID 504339, 2011; Potency, µM (series often up to 114 µM), inactives show top-dose activity change, negative = inhibition, most hits filed as inhibitors; 4.4% of 390,000 active; Lysine-specific demethylase 4A (Homo sapiens), O75164; AlphaScreen JMJD2A-Tudor / H3K4me3 peptide binding; note: % is set by controls: 0 for no effect and ±100 for the full control effect; nearly all actives have a fitted effect of over 50% in size
PLK1 PBD block = qHTS for Inhibitors of PLK1-PDB (polo-like kinase 1 - polo-box domain): Primary Screen | Serine/threonine-protein kinase PLK1 (Homo sapiens), P53350 | Plk1 PBD binding of FITC phosphopeptide, fluorescence polarization | Potency, µM, without a hit: max response, negative = inhibition, actives largely listed as inhibitors | 2.8% of 360,000 active | AID 720504, 2013; note: series mostly up to about 57 µM; % is set by controls: 0 for no effect and ±100 for the full control effect; nearly all actives have a fitted effect of over 65% in size
BAZ2B inh = qHTS Assay for Inhibitors of BAZ2B | Bromodomain adjacent to zinc finger domain protein 2B (Homo sapiens), Q9UIF8 | AlphaScreen BAZ2B-H3K14Ac peptide displacement | 4.4% of 360,000 active | Potency, µM (titrated, usually from 114 µM), inactives show at the top dose activity change, negative = inhibition, most hits filed as inhibitors; note: % is set by controls: 0 for no effect and ±100 for the full control effect; nearly all actives have a fitted effect of over 60% in size
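AlphaScreen displacement: compounds (up to 110uM) incubated 30 min at room temperature with a preformed 50 nM BAZ2B/50 nM biotinylated H3K14Ac peptide complex in PBS pH 7.4 with Tween-20. Donor and acceptor beads at 10 ug/mL final added, 20 min light-protected before reading.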
HP1b chromo inh = HTS for Inhibitors of HP1-beta Chromodomain Interactions with Methylated Histone Tails; Chromobox protein homolog 1 (Homo sapiens), P83916; AlphaScreen HP1-beta / biotin-H3K9me3 peptide binding; Potency, µM (top dose mostly 114 µM), without a hit: at the top dose activity change, negative = inhibition, hits mostly inhibitors; 0.56% of 390,000 active; AID 540317, 2011; note: nearly all actives have a fitted effect of over 70% in size
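HP1-beta protein (50 nM final) preincubated 30 min at room temperature with biotinylated H3(1-18)K9me3 peptide (50 nM) in PBS pH 7.4, 0.01% Tween-20, then compound added for 30 min. AlphaScreen streptavidin donor/nickel chelate acceptor beads (10 ug/mL final), 30 min dark, luminescence read.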
* marks the source's active call; other numbers are inactive results; ? = inconclusive; . = no result shown; ! = a repeat was not active; [ ] = another dose, or the depositor's remark. Sampled rows, rich in hits. Any-hit rate of the full collection: about 12%. Calls come from the whole dose curve; as a rule, active = well fitted curve in the direction sought with a large enough effect; inconclusive = small, poorly fitted or top-dose-only effect, or another doubt; inactive = no such curve, though single readings can be large; an effect the other way counts as inactive or inconclusive. Potency is the fitted concentration of half-maximal effect.

SMILES	G9a block	Sfp PPTase inh	JMJD2A Tudor inh	PLK1 PBD block	BAZ2B inh	HP1b chromo inh
Cn1cc(-c2cc3n(n2)CCC(=O)N3CC(=O)NCc2ccccc2)c2ccccc21	2.8%[59 µM]	.	-22.0%	.	-8.7%	6.7%[57 µM]
O=C(CSc1oc(-c2ccc(F)cc2)nc1S(=O)(=O)c1ccccc1)c1ccc(Cl)cc1	-28.3%[59 µM]	.	-1.4%	.	-3.2%	22.3%
CCOC(=O)c1cccc(NC(=O)CC2C(=O)N(c3ccc(OC)cc3)C(=O)N2C2CCCC2)c1 (stereo not given)	-34.6%[59 µM]	.	-24.8%	.	-16.6%	33.4%
Cc1ccc2cc(CN(Cc3ccc4c(c3)OCO4)Cc3nnnn3Cc3ccco3)c(=O)[nH]c2c1C	11.2µM*	22.4µM*	-32.3%	-11.5%	-8.9%	16.8%
CCN(CC)c1ccc(C2CC(=O)NC3=C2C(=O)CC(C)(C)C3)cc1 (stereo not given)	50.1µM*	-2.2%	-19.0%	-2.1%	-32.7%	6.8%
O=c1cc(-c2ccc(O)c(O)c2)oc2ccccc12	?	-58.8%	.	.	.	.
Cc1cccc(-n2c(CNC(=O)c3cccc(F)c3)nnc2SCC(=O)Nc2ccccc2F)c1	-24.3%[59 µM]	.	-16.2%	.	-16.0%	15.8%
CCN(CC)C(=O)c1ccc2c(=O)n(CCOC)c(=S)[nH]c2c1	44.7µM*	-25.0%	17.8µM*	0.1%	?	38.9%
CCc1ccc(NC(=O)CC2C(=O)N(c3cccc(C)c3)C(=O)N2Cc2ccco2)cc1 (stereo not given)	?	.	-24.8%	.	-24.4%	51.3%
Cc1ccc(CN2CCN(/N=C/c3cc(Br)ccc3O)CC2)cc1	8.8%[12.7 µM]	-2.9%	-12.7%	-7.3%	-29.0%	-6.6%
S=C(Nc1ccc(Br)cc1)N1CCN(c2ccccn2)CC1	34.5%	12.2%	-18.9%	-3.4%	-5.1%	32.0%
CCOC(=O)C1CCCN(C(=O)c2ccc(S(=O)(=O)Nc3ccccc3OC)cc2)C1 (stereo not given)	21.1%[12.7 µM]	.	-24.8%	-15.1%	-5.1%	24.0%
c1csc(C2=NC(c3ccncc3)=Nc3ccccc3N2)c1	-40.7%[59 µM]	.	-33.0%	.	?	0.7%
Cc1cccnc1NCc1ccc(O)c2ncccc12	1.78µM*	15.9%	22.4µM*	18.9µM*	12.6µM*	-15.3%
COc1ccc(C(=O)NC(=S)NCc2ccco2)cc1	.	?	?	-24.8%	?	-29.8%
O=C1CCC=C1C(O)c1ccc(Cl)cc1 (stereo not given)	.	-8.2%	.	.	.	.
O=c1c2cc(N3CCOCC3)ccc2[nH]c(=S)n1Cc1ccccc1Cl	41.7%[59 µM]	?	-1.4%	3.2%	-10.7%	64.4%
CCn1c(C)c(C)c2cc(C(=O)NCCN3CCCCCC3)ccc21	50.1µM*	-25.0%	44.7µM*	-16.6%	22.4µM*	-6.0%
O=C(O)/C=C/C(=O)Nc1ccc(SC(F)(F)C(F)(F)C(F)(F)F)cc1	-49.4%	21.6%	13.0%	?	-38.1%	57.3%
COc1ccccc1-c1sc2cc3c(cc2c1-c1ccc(OCCN2CCOCC2)cc1)OCO3	.	.	50.1µM*	-2.5%	.	-24.4%
Cc1cc(C(=O)CCl)c(C)n1-c1ccon1	-29.8%	12.2%	-15.4%	26.7µM*	-28.1%	27.2%
Cn1cnnc1SCC(=O)N1CCN(C(=O)c2ccco2)CC1	35.5µM*	9.6%	-7.6%	-5.7%	-31.7%	25.3%
COc1ccccc1Cn1c(=S)[nH]c2cc(C(=O)NCCN(C)C)ccc2c1=O	44.7µM*	-7.4%	-18.9%	-13.3%	-13.8%	14.6%
C[N+](C)(C)CCOC(=O)C1(c2ccccc2)CCCC1	3.55µM*	13.6%	-29.5%[11.4 µM]	?	1.2%	?
Cc1csc(NC(=O)Cn2nc(C)c([N+](=O)[O-])c2C)n1	-3.4%	14.2%	-12.8%	-10.3%	-5.1%	13.3%
SMILES	G9a block	Sfp PPTase inh	JMJD2A Tudor inh	PLK1 PBD block	BAZ2B inh	HP1b chromo inh
COc1ccc(/C=C/C(=O)Nc2sc(Cc3ccccc3)c(C)c2C(N)=O)cc1	-21.0%[59 µM]	3.9%	-26.0%	1.0%	-0.8%	25.7%
Cc1ccc(CSC2=Nc3ccccc3C3=NC(CC(=O)NCc4ccco4)C(=O)N23)cc1 (stereo not given)	?	35.5µM*	?	-21.5%	50.1µM*	9.1%
Cc1ccc(C)c(CSC2=NC(C)(C)Nc3ccccc32)c1	73.7%[59 µM]	.	122.0%	.	101.3%[57.1 µM]	238.5%
CN(C)c1ccc(-c2nc(-c3cccs3)c(-c3cccs3)[nH]2)cc1	8.91µM*	.	?	.	?	-21.3%
COc1ccc(/C(O)=C2/C(=O)C(=O)N(CCCC(=O)O)C2c2ccc(OC)cc2)cc1 (stereo not given)	-18.8%	18.4%	44.7µM*	-0.8%	?	6.2%
CC1CN(c2nnc(-c3ccccc3)c3ccccc23)CC(C)O1 (stereo not given)	3.0%	22.1%	?	21.2µM*	-3.7%	-13.3%
CCN(CC)S(=O)(=O)c1cc([N+](=O)[O-])ccc1NNC(=O)Nc1ccc(Cl)c(Cl)c1	7.94µM*	?	-34.7%	-7.0%	31.6µM*	-3.2%
Cc1cc(NCCCn2ccnc2)n2nc(C)c(-c3ccc(Cl)cc3)c2n1	?	12.4%	?	-7.0%	31.6µM*	-9.8%
COc1ccc(NC(=O)CCS(=O)(=O)c2ccc3c(c2)oc(=O)n3C)cc1	8.4%	9.0%	-29.9%	?	50.1µM*	14.3%
C=CCn1c(-c2ccccc2[N+](=O)[O-])n[nH]c1=S	15.8µM*	-13.3%	-6.9%	0.8%	?	38.1%
Cc1ccc(O)c(C(=O)c2cnn(C(=O)COc3ccccc3C#N)c2)c1	9.5%	2.4%	.	.	?	.
CC(/C=N/NC(=O)c1nnn(-c2nonc2N)c1CN1CCCCC1)=C\c1ccccc1	.	-9.5%	-15.1%	-13.3%	-16.7%	27.5%
C=CCOc1ccc(CNn2cn[nH]c2=S)cc1OC	3.16µM*	-15.2%	22.4µM*	-5.0%	-0.5%	24.0%
CCOc1ccc(CCNC(=O)CS(=O)Cc2nc(-c3ccc(OC)cc3)oc2C)cc1OCC (stereo not given)	50.1µM*	3.7%	-19.1%	-5.4%	-13.0%	31.5%
